Measured values published in PubChem BioAssay AID2429 (National Center for Advancing Translational Sciences (NCATS), 2010).
The other results are listed elsewhere or left out. The source made the active and inactive calls. The call rests on the fitted dose curve.

Biological target: 15-hydroxyprostaglandin dehydrogenase [NAD(+)] (Homo sapiens) (UniProt P15428)
Assay: Confirmation qHTS Assay for Inhibitors of HPGD (15-Hydroxyprostaglandin Dehydrogenase)
Conditions: recombinant HPGD, NADH fluorescence, PGE2 substrate
Source text: Assay Overview: Human 15-Hydroxyprostaglandin dehydrogenase (HPGD) catalyzes the inactivation of prostaglandin E2, and plays a major role in cancer biology by antagonizing the oncogenic potential of cyclooxygenase type 2 (COX2). Assays are available, based on absorbance/fluorescence increase of NADH with the substrate 15-OH prostaglandin E2. Inhibition of HPGD activity was screened by utilizing prostaglandin as an electron donor and NAD+ as an electron acceptor/cofactor. An increase in the fluorescence intensity due to conversion of NAD+ to NADH was used to measure the enzyme activity. This assay is a confirmation screen of primary qHTS protocol (See AID 894). References 1. Myung SJ, Rerko RM, Yan M, Platzer P, Guda K, Dotson A, Lawrence E, Dannenberg AJ, Lovgren AK, Luo G, Pretlow TP, Newman RA, Willis J, Dawson D, Markowitz SD. 15-Hydroxyprostaglandin dehydrogenase is an in vivo suppressor of colon tumorigenesis. Proc Natl Acad Sci U S A. 2006 Aug 8;103(32):12098-102. 2. Yan M, Rerko RM, Platzer P, Dawson D, Willis J, Tong M, Lawrence E, Lutterbaugh J, Lu S, Willson JK, Luo G, Hensold J, Tai HH, Wilson K, Markowitz SD. 15-Hydroxyprostaglandin dehydrogenase, a COX-2 oncogene antagonist, is a TGF-beta-induced suppressor of human gastrointestinal cancers. Proc Natl Acad Sci U S A. 2004 Dec 14;101(50):17468-73. 3. Yang L, Amann JM, Kikuchi T, Porta R, Guix M, Gonzalez A, Park KH, Billheimer D, Arteaga CL, Tai HH, Dubois R, Carbone DP, Johnson DH. Inhibition of Epidermal Growth Factor Receptor Signaling Elevates 15-Hydroxyprostaglandin Dehydrogenase in Non-Small-Cell Lung Cancer. Cancer Res. 2007 Jun 15;67(12):5587-5593. NIH Chemical Genomics Center [NCGC] Structural Genomics Consortium [SGC]
Buffer: 50 mM Tris-HCl, 0.01% Tween 20, pH 8. Enzyme Buffer: 50 mM Tris-HCl, 0.5 mM NAD+ and 0.01% Tween 20, pH 8. Reagents/Controls: Buffer in columns 3 and 4 as negative control (no enzyme). Substrate/cofactor solution: 1 mM NAD+ and 30 uM prostaglandin (Sigma, prostaglandin E2, # P5640) final concentrations dispensed throughout the plate. Enzyme: 20 nM HPGD final concentration in columns 1, 2, 5-48. Column 1 and 2 is neutral (100% activity). A titration of control inhibitor GW5074 (G6416 Sigma-Aldrich, St. Louis, MO) top concentration 10 mM in DMSO, then 1:2 dilution for a total of 16 concentrations in duplicate) was pin-transferred into column 2. Assay Steps: Three uL of enzyme were dispensed to 1536-well Greiner black solid bottom plates. Compounds and control inhibitor (23 nL) were transferred via Kalypsys PinTool. The plates were incubated for 15 min at room temperature, and then 1 uL of substrate/cofactor solution was added to start the reaction. The plates were immediately transferred to and read 5 times every 30 seconds on ViewLux High-throughput CCD imager (Perkin-Elmer) using 360 nm excitation and 450 nm emission fluorescence protocol. The fluorescence intensity difference between the last and the first time points was used to compute reaction progress.

Chain of 15-hydroxyprostaglandin dehydrogenase [NAD(+)] (Homo sapiens) (P15428 whole entry, looked up): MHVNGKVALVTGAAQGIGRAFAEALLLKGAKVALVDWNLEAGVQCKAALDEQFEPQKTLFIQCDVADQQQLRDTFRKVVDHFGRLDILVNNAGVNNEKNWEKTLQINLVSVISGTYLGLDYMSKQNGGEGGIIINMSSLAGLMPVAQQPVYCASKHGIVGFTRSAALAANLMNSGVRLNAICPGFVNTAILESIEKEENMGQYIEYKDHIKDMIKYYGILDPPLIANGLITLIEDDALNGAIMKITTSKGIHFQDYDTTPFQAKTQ

Potency, active:
Cc1ccnc(-n2sc3ccccc3c2=O)n1 3.16 µM
O=C(c1ccc(CSc2ccccc2)cc1)N1CCCCCC1 0.224 µM
CC1CCN(C(=O)c2ccc(CSc3ccc(Cl)cc3)cc2)CC1 0.631 µM
CC1CCN(C(=O)c2cc3nc(C4CC4)cc(C(F)(F)F)n3n2)CC1 3.98 µM
CN(c1ccc(C(=O)N2CCc3ccccc3C2)cc1)S(C)(=O)=O 14.1 µM
